The list is not random: actives were taken first. Their share in the collection is about 2.4%.
POLH inh: inhibitors of human DNA polymerase eta; recombinant Pol eta, fluorescent DNA replication assay; Potency, µM (top dose mostly 114 µM), for inactives: at the highest dose activity change, negative = inhibition, usual class: inhibitors; 1.2% of 390,000 active; AID 588591; note: % is set by controls: 0 for no effect and ±100 for the full control effect
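Pol eta (10 nM) was preincubated with compounds for 15 min at room temperature, after which fluorescent replication substrate (50 nM final) was added to start the reaction. Fluorescence was read kinetically at 0 and 10 min.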
POLI inh: DNA polymerase iota (human) inhibition; Q9UNA4; Pol iota fluorescent replication assay, 10 min; Potency, µM (series often up to 115 µM), without a hit: top-dose activity, negative = inhibition, actives largely listed as inhibitors; 1% of 390,000 active; AID 588590
Target sequence (Q9UNA4 whole entry, looked up): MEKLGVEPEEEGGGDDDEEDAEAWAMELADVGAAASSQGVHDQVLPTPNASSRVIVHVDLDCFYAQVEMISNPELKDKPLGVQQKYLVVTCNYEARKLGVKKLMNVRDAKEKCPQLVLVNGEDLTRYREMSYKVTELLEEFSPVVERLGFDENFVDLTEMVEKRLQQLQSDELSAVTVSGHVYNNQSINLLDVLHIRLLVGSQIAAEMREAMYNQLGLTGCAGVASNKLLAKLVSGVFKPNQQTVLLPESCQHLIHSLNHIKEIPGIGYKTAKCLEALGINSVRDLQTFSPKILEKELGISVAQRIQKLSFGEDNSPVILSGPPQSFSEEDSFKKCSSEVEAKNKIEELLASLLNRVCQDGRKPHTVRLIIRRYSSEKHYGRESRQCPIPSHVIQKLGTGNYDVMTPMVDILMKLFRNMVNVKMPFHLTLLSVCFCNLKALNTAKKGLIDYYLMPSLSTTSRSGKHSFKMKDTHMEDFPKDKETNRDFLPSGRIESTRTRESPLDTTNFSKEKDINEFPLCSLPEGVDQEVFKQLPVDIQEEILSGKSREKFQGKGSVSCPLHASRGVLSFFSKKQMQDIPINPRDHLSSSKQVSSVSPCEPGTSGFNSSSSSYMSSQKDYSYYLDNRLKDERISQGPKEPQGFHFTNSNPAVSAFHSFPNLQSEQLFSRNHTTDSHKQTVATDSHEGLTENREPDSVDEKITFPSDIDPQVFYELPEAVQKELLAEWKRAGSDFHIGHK
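Pol iota at 10 nM preincubated 15 min with compounds at room temperature; reaction started with fluorescent substrate, 50 nM final. Fluorescence read kinetically at 0 and 10 min; buffer-only wells as negative control.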
POLB inh: DNA polymerase beta (human) inhibition; 1.3% of 340,000 active; Pol beta primer extension/strand displacement, fluorescence kinetic; Potency, µM (series often up to 114 µM), inactives show top-dose activity change, negative = inhibition, actives largely listed as inhibitors; AID 485314; note: % is set by controls: 0 for no effect and ±100 for the full control effect
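Enzyme-only controls used 10 nM Pol beta; buffer lacking enzyme served as negative control. Compound preincubated 15 min, then 50 nM substrate added; 0 and 10 min reads at room temperature.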
WRN inhibitor: inhibitors of human WRN helicase; Q14191; WRN helicase unwinding, fluorescent forked duplex, kinetic; 0.46% of 360,000 active; Potency, µM (titrated, usually from 114 µM), for inactives: top-dose activity change, negative = inhibition, hits mostly inhibitors; note: % is set by controls: 0 for no effect and ±100 for the full control effect; nearly all actives have a fitted effect of over 55% in size
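Kinetic red-fluorescence monitoring (525/598 nm) tracks WRN helicase activity after 100 nM fluorophore-quencher forked duplex and 2 mM ATP are added to 20 nM enzyme pretreated 15 min at room temperature with compound.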
POLK inh: DNA polymerase kappa (human) inhibition. purified Pol kappa, fluorescent DNA synthesis assay, 10 min. Potency, µM (doses to about 107 µM), for inactives: top-dose activity, negative = inhibition, most hits filed as inhibitors. 0.53% of 400,000 active. AID 588579; note: % is set by controls: 0 for no effect and ±100 for the full control effect
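Kinetic fluorescence screen: compound preincubated 15 min RT with 10 nM enzyme; 50 nM substrate (final) initiates; reads at 0/10 min.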
FEN1 inhibitor: human FEN1 inhibition. P39748. Recombinant FEN1 flap cleavage, fluorescence, 15 min. Potency, µM (titrated, usually from 114 µM), without a hit: top-dose activity change, negative = inhibition, actives largely listed as inhibitors. 0.35% of 390,000 active; note: % is set by controls: 0 for no effect and ±100 for the full control effect; nearly all actives have a fitted effect of over 65% in size
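Concentration–response screening of FEN1 (10 nM): 15 min compound preincubation at room temperature, reaction started with 50 nM substrate and read at 0 and 15 min. Corrected, normalized data were fitted by a four-parameter Hill equation.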
* hit, by the source's call; ? = inconclusive; / = not tested or not shown; [ ] = remark or other dose. Calls come from the whole dose curve; as a rule, active = well fitted curve in the direction sought with a large enough effect; inconclusive = small, poorly fitted or top-dose-only effect, or another doubt; inactive = no such curve, though single readings can be large; an effect the other way counts as inactive or inconclusive. Potency is the fitted concentration of half-maximal effect.

SMILES	POLH inh	POLI inh	POLB inh	WRN inhibitor	POLK inh	FEN1 inhibitor
O=[N+]([O-])c1ccc(NCCc2ccccc2)c(Br)c1	-20.8%	-2.2%	79.4µM*	-6.8%	-4.4%	-6.5%
Cc1ccc2c(CC(=O)Nc3sccc3C(N)=O)coc2c1	?	79.4µM*	2.2%	-8.9%[57.1 µM]	-29.1%	?
Cc1ccc(N2C(=O)c3cccc4c(N)ccc(c34)C2=O)c2cccnc12	?	79.4µM*	?	?	?	?
C#CCN1C(=O)C(O)(CC(=O)/C=C/c2ccco2)c2ccccc21 (configuration not stated)	?	35.5µM*	?	-4.9%	?	0.1%
COc1ccccc1-c1nn2c(-c3cc(-c4ccccc4)n[nH]3)nnc2s1	/	-1.4%	/	/	8.3%	4.6%
Cc1ccc(CNC(=O)CN2C(=O)C3(SCC(=O)N3c3cc(C)cc(C)c3)c3ccccc32)cc1 (configuration not stated)	-12.1%	-14.6%	-2.5%	/	-7.9%	-13.5%
O=C1c2ccccc2C(=O)c2c(NCCCN(CCO)CCO)cccc21	?	?	44.7µM*	25.1µM*	-18.4%	20µM*
O=C1C(C=Nc2ccccc2O)=C(O)c2ccccc21	-10.7%	7.9%	35.5µM*	-14.8%	0.0%	1.3%
Cc1ccc(CSCC(=O)N/N=C/c2ccc(OCC(=O)Nc3ccc(C)cc3)cc2)cc1	?	?	10µM*	?	-27.2%	-18.5%
O=C(COCc1cc(-c2cccs2)on1)N1CCN(c2ccc(F)cc2)CC1	0.3%	18.0%	-2.6%	/	-4.0%	-17.5%
Cc1ccc(-c2[nH]c3cc(C(=O)NCCCn4ccnc4)ccc3c(=O)c2O)cc1	-9.3%	79.4µM*	-0.1%	-22.3%	-3.7%	?
CCCCCCCCCCCCCCCC[n+]1ccc(CC(O)c2c(C)[nH]c3ccccc23)c2ccccc21 (configuration not stated)	/	118.3%	/	/	64.1%	50.1µM*
COc1ccc(C)cc1-n1nnnc1SCC(=O)NC(=O)NCc1ccco1	89.1µM*	28.2µM*	14.1µM*	-2.9%[11.6 µM]	?	1.9%
COCCn1c(=O)c(-c2ccc(OC)cc2)nc2cnc(N3CCN(C)CC3)nc21	/	/	/	/	-2.8%[60.1 µM]	/
CC(=O)Nc1cc(-c2nc3ccccc3s2)ccc1C	/	15.8%	-6.9%	/	-2.9%	2.7%
Cc1c(NC(=O)C(C)OC(=O)c2cccnc2)c(=O)n(-c2ccccc2)n1C (configuration not stated)	-5.7%	58.8%	6.0%	-0.4%	-6.2%	-7.4%
COC(=O)CCCC1=CC2=CC(=O)C(C)(OC(=O)c3cccs3)C(=O)C2=CN1c1ccc(OC)cc1 (configuration not stated)	-10.1%	61.4%	-0.4%	-7.5%	-23.1%	-8.9%
COCCCNC(=O)CSc1ccsc1[N+](=O)[O-]	44.7µM*	?	-23.0%	-4.5%[11.6 µM]	?	11.7%
O=C(CNC(=O)C1CCCCC1)OCC(=O)c1ccc2c(c1)CCC2	/	69.5%	/	/	-11.0%	-13.2%
CCOC(=O)c1c(C)c(C(=O)NCc2ccco2)c(C)n1Cc1ccccc1	?	?	39.8µM*	-16.5%[57.1 µM]	-36.2%	-1.4%
CCC(=O)N(CCC(c1ccco1)C(C)C)Cc1ccccc1 (configuration not stated)	-22.5%	136.6%	3.0%	-8.6%	-8.4%	14.5%
Clc1ccc(N=c2ssnc2Cl)nc1	5.5%	17.3%	-0.9%	51.4%	-8.7%	?
Cc1ccc(SCC(Cc2ccccc2)N2CCN(C)CCC2=O)cc1 (configuration not stated)	/	3.7%	/	/	1.2%	-15.8%
CN1N=C(C(C)(C)C)CC1=O	-13.7%	3.98µM*	3.6%	-1.3%[11.6 µM]	3.1%	-14.0%
CCn1ccc2cc(S(=O)(=O)N3CCC(C(=O)NCc4ccc(OC)cc4)CC3)ccc21	-21.6%	6.9%	0.7%	/	-15.6%[60.1 µM]	16.2%
Ic1ccc(Nc2nc(NCCN3CCOCC3)nc(N3CCOCC3)n2)cc1	/	3.3%	/	/	-2.0%	-17.9%

Assay outcomes: PubChem, National Center for Advancing Translational Sciences (NCATS)
